{"source": "PubChem BioAssay AID1159580", "about": "(chemical genetic matrix, 2015)", "test": "chemical genetic growth profiling, strain panel (AID 1159580);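 note: tested at 20 µM; growth read once vehicle control cultures reached saturation at 30 °C; 1 = growth at the plate median or of vehicle wells; lower values mean less growth of the strain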", "conditions": "S. cerevisiae deletion strains, growth OD", "note": "Screen size: about 5,500 compounds; about 2,000 (36%) were called active. About 18% were inconclusive and are not listed. The list shows a part of the results. Unmarked numbers belong to inactive results. Cut-off read from the data, not from the text of the source: active = normalized growth mostly below about 0.91 (no sharp cut-off); inconclusive = no clear call, values can overlap the other calls; inactive = mostly above about 0.92.", "data": [{"smiles": "COC(=O)Nc1nc2ccc(C(=O)c3cccs3)cc2[nH]1", "values": [{"measurement": "normalized growth", "setting": "locus YAL013W, strain DEP1, active compounds read low", "value": 1.03}, {"measurement": "normalized growth", "setting": "locus YAL040C, strain CLN3, active compounds read low", "value": "0.635 (active)"}, {"measurement": "normalized growth", "setting": "locus YCL061C, strain MRC1 (second series), active compounds read low", "value": 1.01}, {"measurement": "normalized growth", "setting": "locus YDR150W, strain NUM1, active compounds read low", "value": 0.994}, {"measurement": "normalized growth", "setting": "locus YDR363W, strain ESC2, active compounds read low", "value": 1.03}, {"measurement": "normalized growth", "setting": "locus YER002W, strain NOP16, active compounds read low", "value": 1.01}, {"measurement": "normalized growth", "setting": "locus YGR229C, strain SMI1, active compounds read low", "value": 1.03}, {"measurement": "normalized growth", "setting": "locus YJR075W, strain HOC1, active compounds read low", "value": 1.04}, {"measurement": "normalized growth", "setting": "locus YMR307W, strain GAS1, active compounds read low", "value": 1.01}, {"measurement": "normalized growth", "setting": "locus YNL128W, strain TEP1, active compounds read low", "value": "0.73 (active)"}, {"measurement": "normalized growth", "setting": "locus YNL153C, strain GIM3, active compounds read low", "value": "0.124 (active)"}, {"measurement": "normalized growth", "setting": "locus YNL175C, strain NOP13, active compounds read low", "value": "0.715 (active)"}, {"measurement": "normalized growth", "setting": "locus YNL197C, strain WHI3, active compounds read low", "value": "0.429 (active)"}, {"measurement": "normalized growth", "setting": "locus YNL224C, strain SQS1, active compounds read low", "value": "0.605 (active)"}, {"measurement": "normalized growth", "setting": "locus YOR083W, strain WHI5 (second series), active compounds read low", "value": "0.442 (active)"}]}, {"smiles": "COC(=O)Nc1nc2ccc(S(=O)c3ccccc3)cc2[nH]1", "note": "(stereo not given)", "values": [{"measurement": "normalized growth", "setting": "locus YAL021C, strain ccr4, active compounds read low", "value": 1.01}, {"measurement": "normalized growth", "setting": "locus YAL026C, strain drs2, active compounds read low", "value": 0.986}, {"measurement": "normalized growth", "setting": "locus YAL030W, strain snc1, active compounds read low", "value": 0.997}, {"measurement": "normalized growth", "setting": "locus YBL061C, strain skt5, active compounds read low", "value": 0.995}, {"measurement": "normalized growth", "setting": "locus YBR009C, strain hhf1, active compounds read low", "value": 0.999}, {"measurement": "normalized growth", "setting": "locus YBR023C, strain chs3, active compounds read low", "value": 0.993}, {"measurement": "normalized growth", "setting": "locus YBR171W, strain sec66, active compounds read low", "value": 0.971}, {"measurement": "normalized growth", "setting": "locus YBR231C, strain swc5, active compounds read low", "value": 0.993}, {"measurement": "normalized growth", "setting": "locus YBR279W, strain paf1, active compounds read low", "value": 0.994}, {"measurement": "normalized growth", "setting": "locus YCL011C, strain gbp2, active compounds read low", "value": 1.01}, {"measurement": "normalized growth", "setting": "locus YCL016C, strain dcc1, active compounds read low", "value": 1.01}, {"measurement": "normalized growth", "setting": "locus YCL061C, strain MRC1, active compounds read low", "value": 0.994}, {"measurement": "normalized growth", "setting": "locus YCL069W, strain vba3, active compounds read low", "value": 0.988}, {"measurement": "normalized growth", "setting": "locus YCR088W, strain abp1, active compounds read low", "value": 0.998}, {"measurement": "normalized growth", "setting": "locus YDL005C, strain med2, active compounds read low", "value": 0.994}, {"measurement": "normalized growth", "setting": "locus YDL040C, strain nat1, active compounds read low", "value": 1}, {"measurement": "normalized growth", "setting": "locus YDR001C, strain nth1, active compounds read low", "value": 0.983}, {"measurement": "normalized growth", "setting": "locus YDR069C, strain doa4, active compounds read low", "value": 0.99}, {"measurement": "normalized growth", "setting": "locus YDR137W, strain rgp1, active compounds read low", "value": 0.996}, {"measurement": "normalized growth", "setting": "locus YDR159W, strain sac3, active compounds read low", "value": 0.966}, {"measurement": "normalized growth", "setting": "locus YDR195W, strain ref2", "value": 0.969}, {"measurement": "normalized growth", "setting": "locus YDR297W, strain sur2, active compounds read low", "value": 0.997}, {"measurement": "normalized growth", "setting": "locus YDR334W, strain swr1, active compounds read low", "value": 0.983}, {"measurement": "normalized growth", "setting": "locus YDR335W, strain msn5, active compounds read low", "value": 0.973}, {"measurement": "normalized growth", "setting": "locus YDR392W, strain spt3, active compounds read low", "value": 1}, {"measurement": "normalized growth", "setting": "locus YEL003W, strain gim4, active compounds read low", "value": 0.962}, {"measurement": "normalized growth", "setting": "locus YEL037C, strain rad23, active compounds read low", "value": 0.993}, {"measurement": "normalized growth", "setting": "locus YEL061C, strain CIN8 (second series), active compounds read low", "value": 0.983}, {"measurement": "normalized growth", "setting": "locus YER015W, strain faa2, active compounds read low", "value": 0.995}, {"measurement": "normalized growth", "setting": "locus YER016W, strain bim1, active compounds read low", "value": 0.986}, {"measurement": "normalized growth", "setting": "locus YER111C, strain swi4, active compounds read low", "value": 0.986}, {"measurement": "normalized growth", "setting": "locus YER155C, strain BEM2 (second series), active compounds read low", "value": 0.953}, {"measurement": "normalized growth", "setting": "locus YFR010W, strain ubp6, active compounds read low", "value": 0.988}, {"measurement": "normalized growth", "setting": "locus YGL167C, strain pmr1, active compounds read low", "value": 0.984}, {"measurement": "normalized growth", "setting": "locus YGL173C, strain kem1, active compounds read low", "value": 0.991}, {"measurement": "normalized growth", "setting": "locus YGL227W, strain vid30, active compounds read low", "value": 0.986}, {"measurement": "normalized growth", "setting": "locus YGL240W, strain doc1, active compounds read low", "value": 0.967}, {"measurement": "normalized growth", "setting": "locus YGL253W, strain hxk2, active compounds read low", "value": 0.998}, {"measurement": "normalized growth", "setting": "locus YHR013C, strain ard1, active compounds read low", "value": 1.02}, {"measurement": "normalized growth", "setting": "locus YHR027C, strain rpn1, active compounds read low", "value": 0.989}, {"measurement": "normalized growth", "setting": "locus YHR030C, strain SLT2, active compounds read low", "value": 1.03}, {"measurement": "normalized growth", "setting": "locus YHR079C, strain IRE1, active compounds read low", "value": 1.02}, {"measurement": "normalized growth", "setting": "locus YHR142W, strain chs7, active compounds read low", "value": 0.994}, {"measurement": "normalized growth", "setting": "locus YJL092W, strain hpr5, active compounds read low", "value": 0.984}, {"measurement": "normalized growth", "setting": "locus YJL095W, strain BCK1 (second series), active compounds read low", "value": 1}, {"measurement": "normalized growth", "setting": "locus YJL095W, strain BCK1, active compounds read low", "value": 0.972}, {"measurement": "normalized growth", "setting": "locus YJL115W, strain asf1, active compounds read low", "value": 0.985}, {"measurement": "normalized growth", "setting": "locus YJL129C, strain trk1, active compounds read low", "value": 0.981}, {"measurement": "normalized growth", "setting": "locus YJL154C, strain vps35, active compounds read low", "value": 0.987}, {"measurement": "normalized growth", "setting": "locus YJL164C, strain tpk1, active compounds read low", "value": 1.01}, {"measurement": "normalized growth", "setting": "locus YJL166W, strain qcr8, active compounds read low", "value": 0.975}, {"measurement": "normalized growth", "setting": "locus YJL187C, strain SWE1, active compounds read low", "value": 0.984}, {"measurement": "normalized growth", "setting": "locus YJR066W, strain TOR1, active compounds read low", "value": 0.975}, {"measurement": "normalized growth", "setting": "locus YKL160W, strain elf1, active compounds read low", "value": 0.99}, {"measurement": "normalized growth", "setting": "locus YKR026C, strain gcn3, active compounds read low", "value": 0.979}, {"measurement": "normalized growth", "setting": "locus YKR091W, strain srl3, active compounds read low", "value": 1}, {"measurement": "normalized growth", "setting": "locus YLL001W, strain dnm1, active compounds read low", "value": 0.976}, {"measurement": "normalized growth", "setting": "locus YLL026W, active compounds read low", "value": 1}, {"measurement": "normalized growth", "setting": "locus YLL041C, strain sdh2, active compounds read low", "value": 0.99}, {"measurement": "normalized growth", "setting": "locus YLR027C, strain aat2, active compounds read low", "value": 0.989}, {"measurement": "normalized growth", "setting": "locus YLR113W, strain HOG1, active compounds read low", "value": 0.982}, {"measurement": "normalized growth", "setting": "locus YLR221C, strain rsa3, active compounds read low", "value": 1.01}, {"measurement": "normalized growth", "setting": "locus YLR258W, strain gsy2, active compounds read low", "value": 0.984}, {"measurement": "normalized growth", "setting": "locus YLR262C, strain YPT6 (second series), active compounds read low", "value": 0.987}, {"measurement": "normalized growth", "setting": "locus YLR320W, strain mms22, active compounds read low", "value": 1}, {"measurement": "normalized growth", "setting": "locus YLR342W, strain FKS1, active compounds read low", "value": 0.991}, {"measurement": "normalized growth", "setting": "locus YLR357W, strain rsc2, active compounds read low", "value": 0.993}, {"measurement": "normalized growth", "setting": "locus YLR370C, strain arc18, active compounds read low", "value": 0.998}, {"measurement": "normalized growth", "setting": "locus YLR384C, strain iki3, active compounds read low", "value": 0.986}, {"measurement": "normalized growth", "setting": "locus YML120C, strain ndi1, active compounds read low", "value": 0.998}, {"measurement": "normalized growth", "setting": "locus YMR058W, strain fet3, active compounds read low", "value": 0.993}, {"measurement": "normalized growth", "setting": "locus YMR125W, strain sto1, active compounds read low", "value": 0.982}, {"measurement": "normalized growth", "setting": "locus YMR129W, active compounds read low", "value": 0.99}, {"measurement": "normalized growth", "setting": "locus YMR205C, strain PFK2, active compounds read low", "value": 0.982}, {"measurement": "normalized growth", "setting": "locus YMR231W, strain pep5, active compounds read low", "value": 0.98}, {"measurement": "normalized growth", "setting": "locus YNL071W, strain lat1, active compounds read low", "value": 0.994}, {"measurement": "normalized growth", "setting": "locus YNL183C, strain NPR1, active compounds read low", "value": 0.971}, {"measurement": "normalized growth", "setting": "locus YNL209W, strain ssb2, active compounds read low", "value": 1.01}, {"measurement": "normalized growth", "setting": "locus YNL248C, strain rpa49, active compounds read low", "value": 1.01}, {"measurement": "normalized growth", "setting": "locus YNL322C, strain KRE1 (second series), active compounds read low", "value": 0.998}, {"measurement": "normalized growth", "setting": "locus YNR049C, strain mso1, active compounds read low", "value": 0.977}, {"measurement": "normalized growth", "setting": "locus YOR001W, strain rrp6, active compounds read low", "value": 0.982}, {"measurement": "normalized growth", "setting": "locus YOR070C, strain gyp1, active compounds read low", "value": 0.999}, {"measurement": "normalized growth", "setting": "locus YOR080W, strain dia2, active compounds read low", "value": 0.974}, {"measurement": "normalized growth", "setting": "locus YOR083W, strain WHI5, active compounds read low", "value": 0.991}, {"measurement": "normalized growth", "setting": "locus YOR106W, strain vam3, active compounds read low", "value": 1}, {"measurement": "normalized growth", "setting": "locus YOR231W, strain MKK1, active compounds read low", "value": 1}, {"measurement": "normalized growth", "setting": "locus YOR265W, strain rbl2, active compounds read low", "value": 0.992}, {"measurement": "normalized growth", "setting": "locus YOR270C, strain vph1, active compounds read low", "value": 1}, {"measurement": "normalized growth", "setting": "locus YOR290C, strain snf2, active compounds read low", "value": 1.01}, {"measurement": "normalized growth", "setting": "locus YPL051W, strain arl3, active compounds read low", "value": 0.993}, {"measurement": "normalized growth", "setting": "locus YPL078C, strain atp4, active compounds read low", "value": 0.963}, {"measurement": "normalized growth", "setting": "locus YPL106C, strain sse1, active compounds read low", "value": 0.99}, {"measurement": "normalized growth", "setting": "locus YPL240C, strain hsp82, active compounds read low", "value": 1}, {"measurement": "normalized growth", "setting": "locus YPL256C, strain CLN2, active compounds read low", "value": 1.01}]}]}
